Assay outcomes from PubChem.
Compounds with a hit are over-represented: about 5.7% of the library has one in this group of screens.
Myeloid diff MLP: myeloid differentiation induction; calls only at 10 µM; AID 624256; ER-HoxA9 myeloid progenitors, lysozyme-GFP differentiation, flow cytometry; 360,000 compounds, 1% hits;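 active means normalized GFP-positive differentiation at or above the plate's own cutoff, the solvent-only control mean plus 3 SD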;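 further: cells exposed to compound for four days before flow analysis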
rCAG RNA binder: molecules binding r(CAG) RNA repeats; inhibition, % at 3 µM; r(CAG) RNA repeat, TO-PRO-1 dye displacement fluorescence; AID 651821; 370,000 compounds, 1.3% hits;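 active means inhibition above the plate cutoff, the mean of all test compounds on that plate plus 3 SD, cut at about 35% in these data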;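 further: higher means more dye released from RNA so lower well fluorescence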
MPTP inh: blocks calcium-induced mitochondrial swelling. inhibition, % at 10 µM. 360,000 compounds, 1.4% hits. isolated mouse mitochondria, Ca2+ swelling absorbance, 30 min;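 active means inhibition of 50% or more, scaled per plate between neutral and stimulator controls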
FAS TE block: FAS thioesterase (human) inhibition. recombinant FAS-TE, OMFH fluorogenic substrate, fluorescence endpoint. P49327. 360,000 compounds, 0.67% hits. inhibition, % at 15 µM. AID 602261;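 active means compounds whose normalised, plate-corrected inhibition of enzyme fluorescence in the single-dose primary screen is 50% or more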
Target sequence (P49327 whole entry, looked up): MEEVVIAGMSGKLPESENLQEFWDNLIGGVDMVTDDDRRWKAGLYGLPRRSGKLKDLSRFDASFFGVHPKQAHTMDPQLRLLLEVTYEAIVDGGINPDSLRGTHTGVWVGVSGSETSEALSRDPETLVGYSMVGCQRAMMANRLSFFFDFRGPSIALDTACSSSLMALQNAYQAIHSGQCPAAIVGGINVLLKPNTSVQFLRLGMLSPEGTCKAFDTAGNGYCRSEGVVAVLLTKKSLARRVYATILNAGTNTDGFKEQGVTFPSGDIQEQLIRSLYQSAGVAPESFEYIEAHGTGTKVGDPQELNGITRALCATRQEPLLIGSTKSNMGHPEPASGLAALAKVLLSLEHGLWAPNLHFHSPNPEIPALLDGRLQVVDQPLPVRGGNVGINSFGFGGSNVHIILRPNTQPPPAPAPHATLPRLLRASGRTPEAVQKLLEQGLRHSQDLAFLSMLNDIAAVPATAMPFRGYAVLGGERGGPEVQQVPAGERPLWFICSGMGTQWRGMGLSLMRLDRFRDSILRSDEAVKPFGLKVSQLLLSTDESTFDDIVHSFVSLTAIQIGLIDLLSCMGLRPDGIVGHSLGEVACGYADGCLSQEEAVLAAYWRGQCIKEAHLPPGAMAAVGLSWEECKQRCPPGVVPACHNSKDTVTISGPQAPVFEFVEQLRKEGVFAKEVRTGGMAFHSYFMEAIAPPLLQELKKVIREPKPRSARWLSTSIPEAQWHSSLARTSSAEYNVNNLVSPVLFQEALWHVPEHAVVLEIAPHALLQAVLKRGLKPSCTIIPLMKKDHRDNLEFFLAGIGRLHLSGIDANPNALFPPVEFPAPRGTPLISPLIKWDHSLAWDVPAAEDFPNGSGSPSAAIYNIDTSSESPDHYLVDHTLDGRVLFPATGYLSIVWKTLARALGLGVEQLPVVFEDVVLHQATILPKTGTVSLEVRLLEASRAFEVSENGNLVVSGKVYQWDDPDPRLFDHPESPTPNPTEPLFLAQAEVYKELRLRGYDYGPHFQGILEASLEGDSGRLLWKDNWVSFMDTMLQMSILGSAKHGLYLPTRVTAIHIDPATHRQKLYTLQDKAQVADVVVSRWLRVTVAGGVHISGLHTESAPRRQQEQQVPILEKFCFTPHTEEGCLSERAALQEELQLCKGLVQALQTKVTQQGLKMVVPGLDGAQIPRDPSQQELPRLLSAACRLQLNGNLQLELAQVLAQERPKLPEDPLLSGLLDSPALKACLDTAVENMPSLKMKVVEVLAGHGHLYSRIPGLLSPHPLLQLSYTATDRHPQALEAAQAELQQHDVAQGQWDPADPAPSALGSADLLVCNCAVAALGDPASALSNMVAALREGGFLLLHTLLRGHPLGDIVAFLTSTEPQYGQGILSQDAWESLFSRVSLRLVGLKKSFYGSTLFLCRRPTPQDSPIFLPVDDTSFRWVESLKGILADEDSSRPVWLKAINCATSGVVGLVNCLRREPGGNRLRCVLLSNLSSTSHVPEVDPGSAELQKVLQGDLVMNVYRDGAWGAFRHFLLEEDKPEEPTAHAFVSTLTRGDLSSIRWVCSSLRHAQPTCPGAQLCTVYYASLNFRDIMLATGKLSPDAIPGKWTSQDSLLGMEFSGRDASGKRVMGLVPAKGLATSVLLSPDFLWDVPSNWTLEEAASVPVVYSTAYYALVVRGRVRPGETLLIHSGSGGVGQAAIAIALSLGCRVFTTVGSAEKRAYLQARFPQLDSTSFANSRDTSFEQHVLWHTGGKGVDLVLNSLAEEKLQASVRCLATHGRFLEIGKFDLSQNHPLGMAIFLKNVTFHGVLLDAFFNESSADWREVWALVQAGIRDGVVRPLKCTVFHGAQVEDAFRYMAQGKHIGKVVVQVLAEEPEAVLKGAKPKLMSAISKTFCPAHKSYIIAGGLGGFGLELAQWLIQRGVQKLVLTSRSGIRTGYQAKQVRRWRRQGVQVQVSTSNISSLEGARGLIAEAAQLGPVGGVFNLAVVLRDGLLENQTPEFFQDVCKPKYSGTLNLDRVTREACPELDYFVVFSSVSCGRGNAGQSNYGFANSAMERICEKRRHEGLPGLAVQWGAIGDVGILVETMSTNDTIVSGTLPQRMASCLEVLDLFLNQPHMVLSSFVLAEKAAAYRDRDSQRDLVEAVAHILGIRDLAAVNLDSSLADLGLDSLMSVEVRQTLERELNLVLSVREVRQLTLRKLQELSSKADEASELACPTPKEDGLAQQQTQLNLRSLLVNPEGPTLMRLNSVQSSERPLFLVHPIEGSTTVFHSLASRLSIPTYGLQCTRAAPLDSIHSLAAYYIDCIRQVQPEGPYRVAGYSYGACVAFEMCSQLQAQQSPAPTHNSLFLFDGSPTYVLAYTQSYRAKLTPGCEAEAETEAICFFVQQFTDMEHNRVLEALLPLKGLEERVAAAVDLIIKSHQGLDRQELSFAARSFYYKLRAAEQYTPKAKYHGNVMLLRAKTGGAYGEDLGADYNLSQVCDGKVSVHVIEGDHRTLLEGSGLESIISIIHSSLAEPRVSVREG
NR3A LBD binder: modulates the human NR3A ligand-binding domain; AID 1259313; NR3A LBD differential scanning fluorimetry, Tm shift; 0% = protein alone, 100% = glycine-bound protein; 340,000 compounds, 2.5% hits; Tm shift relative to glycine control, % at 25 µM;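 active means melting temperature shift of at least 10% of the positive control shift, at one fixed dose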
Myeloid diff: promotes myeloid progenitor differentiation | calls only | 2,300 compounds, 2% hits | shares compounds with Myeloid diff MLP | ER-HoxA9 myeloid progenitors, GFP/Mac1 double-positive flow;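 active means share of green or green-and-red cells above 9 and 9% in run 1 or 4 and 3% in run 2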
GFP autofluor: counter-screen for myeloid differentiation promoters: compound fluorescence. shares compounds with Myeloid diff MLP. fluorescence response, % (concentration not given with the values). 2,300 compounds, 7.4% hits. ER-HoxA9 myeloid progenitors, no estrogen, GFP autofluorescence flow cytometry; vehicle wells 0%, positive control 100%;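 active means over 5% cells positive for green fluorescent reporter, or over 2% positive for both it and APC stain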
Hits are given with their value; . = inactive; ? = inconclusive; / = not tested or not shown; + = active, no number.

SMILES	Myeloid diff MLP	rCAG RNA binder	MPTP inh	FAS TE block	NR3A LBD binder	Myeloid diff	GFP autofluor
Fc1ccc(C(c2nnnn2C2CCCC2)N2CCN(Cc3ccncc3)CC2)cc1 (centres undefined)	+	.	.	.	.	.	.
O=C(Cn1ncc2c3ccccc3n(Cc3ccccc3)c2c1=O)NCCCN1CCCC1=O	.	.	.	.	.	/	/
CCOc1ccc(C(=O)NCC(=O)OCc2c(F)cccc2Cl)cc1OCC	.	.	.	.	14	.	.
Cc1cccc(NC(=O)c2cc(NC(=O)c3ccccc3)ccc2N2CCCCC2)c1	.	.	.	.	.	/	/
COC(=O)[C@]12C[C@H](CC(=O)N3CCCCC3)C(=O)N(Cc3ccco3)C1=C[C@H](C1CCCC1)O[C@@H]2C	/	.	/	/	/	/	/
Cc1ccc(OCc2ccc(C(=O)NN)o2)cc1C	.	.	.	.	.	/	/
O=C(Nc1ccc2ccccc2c1)c1ccc(Cl)cc1	.	.	.	.	.	/	/
CC(=O)Nc1ccc(OCC(=O)Nc2ccc(Cl)c(S(=O)(=O)N3CCOCC3)c2)cc1	.	.	.	.	/	/	/
Cc1nc2ccc(NC(=O)c3cccs3)cc2c(=O)n1Cc1ccc(Cl)cc1	+	.	.	.	.	.	.
C=CCOc1ccc(C2C(C(=O)c3ccco3)=C(O)C(=O)N2Cc2cccnc2)cc1 (centres undefined)	.	.	.	.	.	.	13
COc1ccc(NC(=O)[C@@]2(CC(=O)O)CC(/C=C/c3ccccc3)=NO2)cc1	.	.	.	.	.	/	/
Cc1ccc(NC(=O)c2ccc(S(=O)(=O)NCc3cccnc3)cc2)cc1C	.	.	.	.	.	/	/
O=C(NCC(=O)N(c1cccnc1)C(C(=O)NC1CCCC1)c1cccs1)c1ccco1 (centres undefined)	.	.	.	.	.	.	67.0
COc1cc(/C=C/c2ccc3cccc(O)c3n2)ccc1O	.	.	.	.	.	/	/
COc1ccc(OC)c(NC(=O)c2ccc(NS(=O)(=O)c3c(C)noc3C)cc2)c1	.	.	.	.	.	/	/
O=C(CN1C(=O)c2cccnc2Oc2ccc(Cl)cc21)Nc1ccccc1F	+	.	.	.	.	.	.
c1ccc(-n2cc(CN3CCC(N4CCOCC4)CC3)c(-c3ccc4c(c3)OCO4)n2)cc1	+	.	.	.	.	.	.
CCC(=O)c1cn(CC(=O)Nc2ccccc2Cl)c2ccccc12	+	.	.	.	.	.	2.1
Clc1ccc(Cn2ncc3c(N4CCN(c5ccccc5)CC4)ncnc32)cc1	+	.	.	.	/	+	.
NS(=O)(=O)c1ccc(NC(CNS(=O)(=O)c2ccccc2)c2ccccc2)cc1 (centres undefined)	.	.	.	.	.	/	/
CC1CCCCN1CC(=O)Nc1ccccc1Sc1ccccc1 (centres undefined)	.	.	.	.	.	/	/
COc1ccc(-n2c(SCC(N)=O)nnc2-c2ccc(NS(=O)(=O)c3ccc(C)cc3)cc2)cc1	+	.	.	.	.	.	.
Cc1ccc2c(c1)CCCN2CC(=O)N(C)c1c(N)n(Cc2ccccc2)c(=O)[nH]c1=O	.	.	.	.	.	.	.
CC#CCN1c2ccccc2[C@]23C[C@@H](C(=O)OC)N(C(=O)NC4CCCCC4)C2=NC(C(=O)OC)=C(C(=O)OC)[C@H]13	.	.	.	.	.	.	.
CCOC1=C2CN(S(=O)(=O)c3ccc(C)cc3)[C@H](c3ccccc3)C[C@@H]2N(S(=O)(=O)c2ccc(Br)cc2)[C@H](c2ccccc2)C1	.	.	.	.	/	/	/
SMILES	Myeloid diff MLP	rCAG RNA binder	MPTP inh	FAS TE block	NR3A LBD binder	Myeloid diff	GFP autofluor
O=C(O)Cc1sc(N/N=C\c2ccncc2)nc1-c1ccccc1	.	.	.	.	.	.	.
CSc1nc(Oc2ccc3ccccc3c2)c2sccc2n1	+	.	.	.	.	.	.
COCCNc1nc(-c2cc(F)ccc2C)c2sc(-c3ccccc3)cc2n1	?	.	.	.	/	/	/
COC(=O)c1ccccc1NC(=O)c1cnn2c(C)cc(C)nc12	.	.	.	.	.	/	/
COc1ccc(NS(=O)(=O)c2cc(N=Nc3c(O)[nH]c(=O)[nH]c3=O)ccc2OC)cc1Br	.	.	.	.	/	/	/
CC(=O)Nc1cccc(-c2csc(NCc3ccccc3)n2)c1	.	.	.	.	.	/	/
O=C(CN1CCN(c2ccc(F)cc2)CC1)Nc1cc(C(F)(F)F)ccc1Cl	.	.	.	.	.	.	.
Cc1ccc(Cn2c(=O)n(-c3ccccc3)c(=O)c3ccc(C(=O)NCc4ccco4)cc32)cc1	.	.	.	.	.	.	.
CCn1c(N2CCN(S(=O)(=O)c3ccccc3)CC2)nc2ccccc21	.	.	.	.	.	/	/
O=[N+]([O-])c1ccc(Sc2nnnn2-c2ccccc2)c(Cl)c1	+	.	.	.	.	.	.
COc1ccc(C2C(Oc3ccccc3C)C(=O)N2Cc2ccc(F)cc2)cc1OC (centres undefined)	.	.	.	.	.	.	.
C[C@@H](CO)N(Cc1cn(Cc2ccccc2)nn1)S(=O)(=O)c1ccccc1Br	/	.	/	/	/	/	/
COc1ccccc1-c1nn(-c2ccccc2)cc1C(=O)N1CCN(C(=O)c2ccco2)CC1	.	.	.	.	.	.	.
O=C(Nc1ccc(Br)cc1)c1ccco1	.	.	.	.	.	/	/
COCC(=O)Nc1ccc(S(=O)(=O)Nc2nccs2)cc1	.	.	.	.	.	/	/
Cc1oc(-c2ccccc2F)nc1CS(=O)(=O)CC(=O)NCCN(C)C1CCCCC1	.	.	.	.	.	.	.
COC(=O)c1ccc(S(=O)(=O)N2CCC(NC(=O)Cc3cccc(C)c3)CC2)cc1	/	.	/	/	/	/	/
CCNC(=S)Nc1cc(Cl)ccc1Oc1ccccc1	.	.	.	.	.	/	/
Cc1cccc(-n2ncc3c(NCc4ccco4)ncnc32)c1	+	.	.	.	.	.	.
COc1cc2[nH]c(=O)n(CCCC(=O)N3CC=C(c4ccccc4)CC3)c(=O)c2cc1OC	+	.	.	.	.	.	.
CCCOc1nccc2c1n(C)c(=O)n2C	/	.	/	/	/	/	/
COC(=O)/C(=C\c1c(OC)cc(OC)cc1OC)C(=O)c1ccc2c(c1)OCO2	.	.	.	.	.	/	/
Cc1ccc2c(c1)N(CCCC(=O)N(C)Cc1ccc(F)cc1)C(=O)CO2	/	.	/	/	/	/	/
